The target of test [1] is T1, GST-Nv-NF-kB (Ser allele) (Nematostella vectensis, UniProt A7UNT2 2-411).
T1 sequence: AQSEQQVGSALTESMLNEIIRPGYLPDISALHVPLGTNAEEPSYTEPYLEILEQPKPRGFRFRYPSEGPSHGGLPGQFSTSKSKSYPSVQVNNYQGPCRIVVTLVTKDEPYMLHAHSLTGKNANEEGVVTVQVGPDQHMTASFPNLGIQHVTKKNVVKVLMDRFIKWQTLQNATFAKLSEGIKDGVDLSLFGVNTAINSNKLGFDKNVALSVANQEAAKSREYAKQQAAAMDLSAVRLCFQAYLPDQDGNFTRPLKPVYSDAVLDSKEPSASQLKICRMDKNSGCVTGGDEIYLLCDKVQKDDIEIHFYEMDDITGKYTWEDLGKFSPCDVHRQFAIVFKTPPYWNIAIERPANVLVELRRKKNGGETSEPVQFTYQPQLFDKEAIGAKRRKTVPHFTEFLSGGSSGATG
In words: protein-binding microarray (PBM); PBM: ~300 nM protein, 6 mM HEPES pH 7.8, 80 mM KCl, 0.5 mM EDTA, 0.5 mM EGTA, 6% glycerol, 35 ng/ul poly-dIdC, 1% milk, 1 h, room temperature; Ap Aiptasia and Nv Nematostella (sea anemones) / Co Capsaspora / Aq Amphimedon (sponge) / Dm Drosophila / Hu human; RHD is the Rel homology domain; high values mean tight binding. As to conditions: dsDNA, one strand shown.

For a further test, the target named is GST-Hu-p50 (Homo sapiens, UniProt P19838 7-356). Described as above. The note with it: dsDNA, one strand shown.
Chain of GST-Hu-p50 (P19838 7-356): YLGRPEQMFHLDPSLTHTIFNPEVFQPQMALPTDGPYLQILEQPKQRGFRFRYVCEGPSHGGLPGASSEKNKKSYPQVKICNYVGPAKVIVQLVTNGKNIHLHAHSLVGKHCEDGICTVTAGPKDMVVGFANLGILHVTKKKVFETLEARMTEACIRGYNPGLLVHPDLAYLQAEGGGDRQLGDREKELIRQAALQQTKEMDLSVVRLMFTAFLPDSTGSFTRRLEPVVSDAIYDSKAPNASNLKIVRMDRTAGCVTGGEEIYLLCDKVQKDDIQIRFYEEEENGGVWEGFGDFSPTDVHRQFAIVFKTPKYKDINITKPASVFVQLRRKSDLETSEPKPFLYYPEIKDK

As to “CCGATTAACATCAGGAATCTACCTGATGTTAATCGGGTCTTGATTCGCTTGACGCTGCTG”, the results for the binding signal (in test [1]; in the test with GST-Hu-p50) were 1.79 z-score and 2.27 z-score, respectively.

In the case of “CCGATTAACATCATAAGGGGTGTTGATGTTAATCGGGTCTTGATTCGCTTGACGCTGCTG”, the results for the binding signal (in test [1]; in the test with GST-Hu-p50) were 1.09 z-score and 1.44 z-score, respectively.

Turning to “CCGATTAACATCAGGCGAGTCCCTGATGTTAATCGGGTCTTGATTCGCTTGACGCTGCTG”, the binding signal amounted to 2.72 z-score in test [1] and 2.61 z-score with GST-Hu-p50.

On to “CCGATTAACATCAGGGACAAAAATGATGTTAATCGGGTCTTGATTCGCTTGACGCTGCTG”, for which the results for the binding signal (in test [1]; with GST-Hu-p50) were 3.37 z-score and 2.61 z-score, respectively.

Consider “CCGATTAACATCAAAAAAACCCATGATGTTAATCGGGTCTTGATTCGCTTGACGCTGCTG”, for which the binding signal in test [1] was determined as 4.6 z-score; with GST-Hu-p50, 4.37 z-score.

Turning to “CCGATTAACATCACTAATTTCCCTGATGTTAATCGGGTCTTGATTCGCTTGACGCTGCTG”, the binding signal in test [1] was determined as 6.51 z-score; with GST-Hu-p50 it was 3.94 z-score.

Consider “CCGATTAACATCAAACTCTCCCCTGATGTTAATCGGGTCTTGATTCGCTTGACGCTGCTG”, for which the figures for the binding signal (in test [1]; with GST-Hu-p50) were 4.93 z-score and 4.08 z-score, respectively.

For the sequence “CCGATTAACATCAGGTTTTTCCATGATGTTAATCGGGTCTTGATTCGCTTGACGCTGCTG”, the binding signal was 1.02 z-score in test [1] and 1.41 z-score with GST-Hu-p50.

On to “CCGATTAACATCACGAGTTTCCCTGATGTTAATCGGGTCTTGATTCGCTTGACGCTGCTG”, for which the binding signal in test [1] amounted to 5.41 z-score; with GST-Hu-p50 it was 2.39 z-score.

“CCGATTAACATCAAGGAAACCCCTGATGTTAATCGGGTCTTGATTCGCTTGACGCTGCTG”: the binding signal worked out at 3.81 z-score in test [1] and 5.22 z-score with GST-Hu-p50.

For “CCGATTAACATCAGAAATTTTCCTGATGTTAATCGGGTCTTGATTCGCTTGACGCTGCTG”, the binding signal in test [1] came out at 1.33 z-score; with GST-Hu-p50 it was 2.13 z-score.

On to “CCGATTAACATCAGGGTGTTTTATGATGTTAATCGGGTCTTGATTCGCTTGACGCTGCTG”, for which the binding signal in test [1] was determined as 2.32 z-score; with GST-Hu-p50 it was 4.01 z-score.

For “CCGATTAACATCAGGGGGGGTCATGATGTTAATCGGGTCTTGATTCGCTTGACGCTGCTG”, the binding signal in test [1] came to 1.92 z-score; in the test with GST-Hu-p50 it was 3.32 z-score.

Take “CCGATTAACATCAGGGACTTACCTGATGTTAATCGGGTCTTGATTCGCTTGACGCTGCTG”: the binding signal in test [1] came out at 5.49 z-score; with GST-Hu-p50, 4.61 z-score.

Regarding “CCGATTAACATCAGGGATCACCCTGATGTTAATCGGGTCTTGATTCGCTTGACGCTGCTG”, the binding signal in test [1] came out at 1.43 z-score; with GST-Hu-p50 it was 2.48 z-score.

As for “CCGATTAACATCAGGGACAGCCCTGATGTTAATCGGGTCTTGATTCGCTTGACGCTGCTG”, the binding signal in test [1] turned out to be 2.03 z-score; with GST-Hu-p50, 3.54 z-score.

“CCGATTAACATCACTACTTTCCCTGATGTTAATCGGGTCTTGATTCGCTTGACGCTGCTG”: the binding signal was found to be 5.24 z-score in test [1] and 3.06 z-score in the test with GST-Hu-p50.

In the case of “CCGATTAACATCAGGGATTCACCTGATGTTAATCGGGTCTTGATTCGCTTGACGCTGCTG”, the binding signal in test [1] turned out to be 4.26 z-score; with GST-Hu-p50, 4.55 z-score.

In the case of “CCGATTAACATCACATGTTCCCCTGATGTTAATCGGGTCTTGATTCGCTTGACGCTGCTG”, the binding signal in test [1] came to 6.15 z-score; with GST-Hu-p50, 3.07 z-score.

For “CCGATTAACATCAGGGACAACCCTGATGTTAATCGGGTCTTGATTCGCTTGACGCTGCTG”, the binding signal in test [1] was determined as 3.39 z-score; with GST-Hu-p50, 2.91 z-score.

“CCGATTAACATCAAGTAAATCCCTGATGTTAATCGGGTCTTGATTCGCTTGACGCTGCTG”: the figures for the binding signal (in test [1]; with GST-Hu-p50) were 1.71 z-score and 2.28 z-score, respectively.

Turning to “CCGATTAACATCACAGGGAAAAATGATGTTAATCGGGTCTTGATTCGCTTGACGCTGCTG”, the binding signal in test [1] was found to be 5.18 z-score; with GST-Hu-p50 it was 3.13 z-score.

Consider “CCGATTAACATCAGGAGACTCCCTGATGTTAATCGGGTCTTGATTCGCTTGACGCTGCTG”, for which the binding signal was 1.61 z-score in test [1] and 1.93 z-score with GST-Hu-p50.

In the case of “CCGATTAACATCAGGAATGTCCCTGATGTTAATCGGGTCTTGATTCGCTTGACGCTGCTG”, the binding signal in test [1] was found to be 3.65 z-score; with GST-Hu-p50, 3.77 z-score.

With “CCGATTAACATCAAGGGAATACCTGATGTTAATCGGGTCTTGATTCGCTTGACGCTGCTG”, the binding signal worked out at 4.14 z-score in test [1] and 2.34 z-score with GST-Hu-p50.

With “CCGATTAACATCAGGCCATCCCCTGATGTTAATCGGGTCTTGATTCGCTTGACGCTGCTG”, the binding signal in test [1] turned out to be 3.8 z-score; with GST-Hu-p50, 3.33 z-score.

For the sequence “CCGATTAACATCAATATTTACCCTGATGTTAATCGGGTCTTGATTCGCTTGACGCTGCTG”, the binding signal in test [1] stood at 5.12 z-score; with GST-Hu-p50, 3.16 z-score.

In the case of “CCGATTAACATCAACATCCCCCCTGATGTTAATCGGGTCTTGATTCGCTTGACGCTGCTG”, the binding signal was determined as 5.5 z-score in test [1] and 4.91 z-score with GST-Hu-p50.

Consider “CCGATTAACATCATAAGCGGGGATGATGTTAATCGGGTCTTGATTCGCTTGACGCTGCTG”, for which the binding signal in test [1] turned out to be 3.83 z-score; with GST-Hu-p50, 3.66 z-score.

On to “CCGATTAACATCAGGACGTTCCCTGATGTTAATCGGGTCTTGATTCGCTTGACGCTGCTG”, for which the binding signal in test [1] came to 1.14 z-score; in the test with GST-Hu-p50 it was 1.71 z-score.

Regarding “CCGATTAACATCAGGGAATCCTATGATGTTAATCGGGTCTTGATTCGCTTGACGCTGCTG”, the binding signal was determined as 4.4 z-score in test [1] and 2.72 z-score with GST-Hu-p50.

In the case of “CCGATTAACATCAAATTCCCTCGTGATGTTAATCGGGTCTTGATTCGCTTGACGCTGCTG”, the binding signal in test [1] was determined as 4.74 z-score; in the test with GST-Hu-p50, 3.62 z-score.

With “CCGATTAACATCACCGGAATTCCTGATGTTAATCGGGTCTTGATTCGCTTGACGCTGCTG”, the results for the binding signal (in test [1]; with GST-Hu-p50) were 1.56 z-score and 2.71 z-score, respectively.

For the sequence “CCGATTAACATCAAGTGTTTCCCTGATGTTAATCGGGTCTTGATTCGCTTGACGCTGCTG”, the binding signal in test [1] amounted to 3.36 z-score; in the test with GST-Hu-p50 it was 1.3 z-score.

On to “CCGATTAACATCAGGGACTCACCTGATGTTAATCGGGTCTTGATTCGCTTGACGCTGCTG”, for which the binding signal in test [1] amounted to 2.72 z-score; with GST-Hu-p50 it was 3 z-score.

As for “CCGATTAACATCAATTTTTCCCATGATGTTAATCGGGTCTTGATTCGCTTGACGCTGCTG”, the binding signal in test [1] was 5.77 z-score; with GST-Hu-p50 it was 3.53 z-score.

Values taken from paper PMC5700166.
